Source: PubChem (National Center for Advancing Translational Sciences (NCATS))
An excerpt weighted towards active compounds, which were near 2.6% of everything screened.
BRCA1 expr up: increases BRCA1 expression | MCF7-BRCA1-FFLuc reporter, luminescence, 48 h; response scale: scaled: vehicle 0%, 10 µM genistein 100% | Potency, µM (top dose mostly 46.1 µM), inactives show at the highest dose activation, actives largely listed as activators | AID 624202 | hit rate 1.1% among 380,000; further: nearly all actives have a fitted effect of over 80% in size
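Quantitative HTS in MCF7 cells stably reporting BRCA1 expression via firefly luciferase. Compound treatment lasts 48 h at 37 °C in phenol-red free MEM. Activation is expressed relative to genistein at 10 microM and DMSO.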
GLP1R inv ag: acts as inverse agonist at human GLP-1 receptor | P43220 | HEK293 GLP-1R CRE-luciferase, luminescence, 24 h; GLP-1R form is constitutively active | Potency, µM (doses to about 38.3 µM), for the others: at the top dose activity change, negative = inhibition, most hits filed as inhibitors | hit rate 1.6% among 410,000 | AID 624417; further: on the % scale 0 is the no-effect control and ±100 the full control effect; nearly all actives have a fitted effect of over 55% in size
Target sequence (P43220 whole entry, looked up): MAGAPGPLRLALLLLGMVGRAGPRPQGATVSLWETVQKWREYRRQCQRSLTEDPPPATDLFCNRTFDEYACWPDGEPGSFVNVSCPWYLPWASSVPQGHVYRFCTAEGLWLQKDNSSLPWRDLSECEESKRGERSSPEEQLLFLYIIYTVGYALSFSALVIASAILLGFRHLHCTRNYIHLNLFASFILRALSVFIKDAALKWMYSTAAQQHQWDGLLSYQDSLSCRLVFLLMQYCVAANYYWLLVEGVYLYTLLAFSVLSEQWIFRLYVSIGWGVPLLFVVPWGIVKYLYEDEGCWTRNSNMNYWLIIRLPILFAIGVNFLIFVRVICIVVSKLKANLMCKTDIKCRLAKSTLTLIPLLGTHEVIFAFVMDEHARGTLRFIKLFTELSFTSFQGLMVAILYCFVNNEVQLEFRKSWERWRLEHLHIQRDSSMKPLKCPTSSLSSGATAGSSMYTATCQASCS
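Luminescence readout: a drop in cAMP-driven luciferase signal flags inverse agonism at a constitutively active GLP-1R stably expressed in HEK293. Compound exposure lasted 24 hr at 37 deg C, 5% CO2.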
GLP1R ag: GLP-1 receptor (human) agonism. Potency, µM (highest dose often 45.6 µM), without a hit: top-dose activation, hits mostly activators. HEK293 GLP-1R CRE-luciferase, luminescence, 4-6 h; cells express a hypersensitive GLP-1R form. P43220. hit rate 0.007% among 380,000; further: % of control where 0% means no effect
HEK293 tox: cytotoxicity counter-screen for GLP-1 receptor inverse agonists; Potency, µM (series often up to 38.3 µM), for the others: at the top dose activity change, negative = inhibition, usual class: inhibitors; AID 624418; hit rate 0.13% among 410,000; HEK293 cAMP-luciferase reporter cells, luminescence, 24 h;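 further: loss of luciferase light is scored as toxicity; on the % scale 0 is the no-effect control and ±100 the full control effect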
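MLSMR compounds, 24 hr on cells at 37 deg C/5% CO2; luminescence after luciferase reagent (12 min RT). Inhibition counted as the undesired cytotoxic outcome.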
Starred values were filed as active, the others as inactive; ? = inconclusive; nt = no result shown. The call rests on the fitted dose curve; in most records, active means well fitted curve in the direction sought with a large enough effect; inconclusive means small, poorly fitted or top-dose-only effect, or another doubt; inactive means no such curve, though single readings can be large; an effect the other way counts as inactive or inconclusive. Potency means the concentration at half of the fitted maximal effect.

SMILES	BRCA1 expr up	GLP1R inv ag	GLP1R ag	HEK293 tox
O=c1c(S(=O)(=O)c2ccccc2)cn(Cc2ccc(F)cc2)c2cc(N3CCCCC3)c(F)cc12	nt	7%	nt	-14%
COc1cccc(CN(C)C(=O)C(Cc2ccccc2)NC(=O)c2ccccc2)c1OC (centres undefined)	-32%	8.9µM*	7%	-17%
CC(=O)c1ccc(N2CCN(S(=O)(=O)c3ccc(-c4coc(C)n4)cc3)CC2)cc1	-20%	0%	-1%	-10%
CCCCCC(=O)N1C[C@H](n2cc(COC(=O)c3ccccc3)nn2)[C@@H](O)C[C@@H]1c1ccc(C)cc1	-72%	10µM*	-4%	-14%
Cc1cc(Nc2cccc(C(F)(F)F)c2)nc2ccc(NC(=O)c3cccc(Cl)c3)cc12	-26%	2.8µM*	-17%	?
O=C(NC1CCN(Cc2ccccc2)CC1)c1cccc(NS(=O)(=O)c2ccc(Br)cc2)c1	-12%	11µM*	0%	-27%
NC(N)=Nc1ccc(/C=C2\C=Cc3ccccc32)cc1	-43%	nt	nt	nt
CCOC(=O)c1c(C)[nH]c(C)c1S(=O)(=O)N1CCCC(C(=O)NCc2cccc(C)c2)C1 (centres undefined)	nt	-1%	nt	-3%
CCc1ccccc1NC(=O)COc1ccc2c(c1)OCO2	0%	3%	13%	44%
CCOc1ccc(-c2ccc(NS(=O)(=O)c3cc(C)c(C)cc3C)cc2)nn1	nt	?	nt	0%
O=C(CCCCn1c(=O)c2ccccc2n(Cc2cccc(F)c2)c1=O)NCCc1ccccc1	2%	6%	-1%	20%
Cc1ccc(C2c3c(-c4ccccc4O)n[nH]c3C(=O)N2Cc2ccncc2)cc1 (centres undefined)	-69%	0%	0%	-41%
N/C(=N\OC(=O)COc1ccc(Cl)cc1Cl)c1ccccn1	?	?	-6%	12%
COc1ccc(N2CCN(c3ncnc4scc(-c5ccc(F)cc5)c34)CC2)cc1	-88%	?	1%	-11%
COc1cc(CN2CCCC(C(=O)c3ccc4c5c(cccc35)CC4)C2)cc(OC)c1O (centres undefined)	-30%	11µM*	4%	-16%
CC(=O)c1ccc(NC(=O)C(C)n2nc(-c3ccccc3)c3cc(Cl)ccc32)cc1 (centres undefined)	-57%	6.3µM*	-6%	-28%
COC(=O)[C@H]1[C@H]2C[C@@H]3c4[nH]c5ccccc5c4CCN3C[C@H]2C[C@@H](OC(=O)c2cc(OC)c(OC)c(OC)c2)[C@@H]1OC	nt	nt	2%	nt
CCCCN(C)C(=O)CSc1nc2ccccc2nc1Cc1ccc(C)cc1	0%	11µM*	nt	-20%
COc1ccc(C(CNC(=O)COc2ccc(Br)cc2F)N2CCCC2)cc1 (centres undefined)	3%	13µM*	5%	8%
CC1=C/C(=N\N=C2\NC(=O)C(CC(=O)Nc3ccccc3F)S2)CC(C)(C)C1 (centres undefined)	-19%	?	4%	11µM*
CCOC(=O)c1ccc(NC(=O)c2c(NCc3sccc3C)sc3c2CCCCC3)cc1	nt	9%	nt	-9%
O=C(CSc1nc(O)c(C2CCCCC2)c(=O)[nH]1)Nc1ccccc1Cl	-4%	2%	1%	9%
CN(C)c1cccc(C(=O)Nc2ccc(N3CCOCC3)cc2)c1	11µM*	6%	12%	-1%
CSc1cccc(NC(=S)N2CCCN(Cc3cccc(Cl)c3)C2)c1	-49%	3.5µM*	7%	-12%
Cc1ccc(-c2cc(C(=O)OCC(=O)NC3CC3)c3ccccc3n2)cc1	56%	?	12%	1%
SMILES	BRCA1 expr up	GLP1R inv ag	GLP1R ag	HEK293 tox
Cc1cccc(-c2nnc(NC(=O)c3ccco3)s2)c1	?	23%	2%	-6%
Cc1cc2oc(=O)cc(CN3CCCCC3)c2cc1C(C)C	-29%	?	0%	18%
O=S(=O)(c1cccc(-c2nc3ccccc3s2)c1)N1CCCC1	6%	0%	?	-8%
COc1ccc2cnn(-c3ccc(C)cc3)c(=O)c2c1OC	4.5µM*	12%	12%	-9%
C=CC(C)(O)CC/C=C(\C)CCC=C(C)C (centres undefined)	nt	nt	4%	nt
Cc1ccc(S(=O)(=O)Nc2cccc(C(=O)NC3CCN(Cc4ccccc4)CC3)c2)cc1F	-48%	?	-7%	?
COc1ccc(C(CNC(=O)c2ccc(OCc3ccccc3)cc2)N2CCOCC2)cc1 (centres undefined)	-12%	?	3%	-10%
CC(NC(=O)/C(=C/c1ccc(OC(F)F)cc1)c1ccccc1)c1ccccc1 (centres undefined)	-76%	4.5µM*	-13%	21%
O=C1c2[nH]nc(-c3ccccc3O)c2C(c2cccc(Br)c2)N1Cc1ccncc1 (centres undefined)	nt	13µM*	nt	?
